# Measurements published in PubChem BioAssay (NCATS).
# Inconclusive results are not listed. Values without a mark were called inactive. Calls follow the shape of the dose curve; as a rule, active = well fitted inhibition curve with a large enough effect; inconclusive = small, poorly fitted or top-dose-only effect; inactive = no such curve, though single readings can be large or run the other way.
# Biological target: Cytochrome P450 3A4 (Homo sapiens) (UniProt P08684)
# Test: qHTS Assay for Inhibitors and Substrates of Cytochrome P450 3A4 (AID 884); also: nearly all actives have a fitted effect of over 50% in size
# Settings: recombinant CYP3A4, Luciferin-PPXE luminescence; series mostly up to 57.1 µM; activity change, negative = inhibition: at the top concentration
# Protocol: NIH Molecular Libraries Screening Centers Network [MLSCN]
# NIH Chemical Genomics Center [NCGC]
# The P450 gene superfamily is involved in the metabolism and clearance of xenobiotics. This assay used human CYP3A4 to measure the dealkylation of luciferin-6' phenylpiperazinylyl (Luciferin-PPXE; […]) to luciferin. The luciferin is then measured by luminescence after the addition of a luciferase detection reagent. Luciferin-PPXE concentration in the assay was equal to its KM for CYP3A4. Inhibitors and some substrates limit the production of luciferin, and decrease measured luminescence.
# NCGC Assay Protocol Summary:
# Two uL of enzyme and substrate mix (final concentrations: 20nM CYP3A4, 25uM Luciferin-PPXE, 200mM KPO4) were dispensed into a white, solid bottom 1536-well microtiter plate. 23nL of compound was transferred by a pin tool. The plate was incubated at RT for 10 min. Two uL of an NADPH regeneration solution (Promega supplied reagent) was dispensed and the reaction was allowed to continue for 60 min at RT. Then the reaction was stopped by reconstituted luciferin detection buffer. After another 20 min of incubation the plate was read on the ViewLux (Perkin Elmer) at 60 sec exposure and 2x2 binning. This protocol was carried out with Promega-Glo reagents and further information can be found at http://www.promega.com/tbs/tb325/tb325.pdf. Data were normalized to the to AC100 inhibition (57 uM ketoconazole).
# Keywords: P450, CYP3A4, Luciferase, MLSMR, MLSCN, NIH Roadmap, qHTS, NCGC
# % is scaled to controls: 0 for no effect and ±100 for the full control effect.
# Sequence of Cytochrome P450 3A4 (Homo sapiens) (P08684 whole entry, looked up): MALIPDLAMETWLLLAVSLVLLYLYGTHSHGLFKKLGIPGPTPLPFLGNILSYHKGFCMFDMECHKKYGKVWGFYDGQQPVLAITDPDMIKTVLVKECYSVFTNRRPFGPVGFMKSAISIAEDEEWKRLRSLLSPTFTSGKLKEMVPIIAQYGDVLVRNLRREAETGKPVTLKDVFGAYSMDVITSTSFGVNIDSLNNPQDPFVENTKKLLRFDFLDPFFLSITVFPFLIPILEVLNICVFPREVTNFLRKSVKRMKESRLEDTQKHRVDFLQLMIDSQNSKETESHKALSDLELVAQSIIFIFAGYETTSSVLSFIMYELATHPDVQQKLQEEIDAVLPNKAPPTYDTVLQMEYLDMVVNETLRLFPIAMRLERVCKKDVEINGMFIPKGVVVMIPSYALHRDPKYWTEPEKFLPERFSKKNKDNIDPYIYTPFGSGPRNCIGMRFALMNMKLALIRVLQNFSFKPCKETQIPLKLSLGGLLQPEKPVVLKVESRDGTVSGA
row,SMILES,"activity change, negative = inhibition [%]"
1,O=[N+]([O-])c1cc(C(F)(F)F)ccc1Cl,-3.06
2,Cc1cccc2ccccc12,-2.41
3,CCCCC(CC)C(=O)O (stereo not given),4.99
4,NC(=O)NC(N)=O,3.79
5,CC(C)Nc1ccccc1,-6.83
6,CNC(=O)N(c1ccccc1)c1ccccc1,-2.25
7,C=CCCCCCCC=C,-0.558
8,Cc1cc(C(=O)O)ccc1[N+](=O)[O-],7.89
9,CNc1ccccc1,-5.56
10,CC=O,0.369
11,O=[N+]([O-])c1ccc(Cl)cc1Cl,-11.5
12,COC(=O)CS,-3.8
13,ClC/C=C/CCl,15.5
14,CCOCCOCC,-19.7
15,CCNc1ccccc1,-0.341
16,CC(C)CCOC(=O)/C=C/c1ccccc1,-17.7
17,c1ccc(Nc2ccccc2)cc1,-17
18,COC(=O)CCCC(=O)OC,-3.65
19,Cc1ccc2cccnc2c1,-6.56
20,CCC(C)(C)OC,7.04

row,SMILES,"activity change, negative = inhibition [%]"
1,CO[Si](CCCNCCC[Si](OC)(OC)OC)(OC)OC,-13.3
2,COc1ccccc1[N+](=O)[O-],-7.37
3,Cc1cc(C)cc(O)c1,-10.3
4,Cc1cccc(Br)c1,-3.45
5,Cc1ccccc1Br,-18.4
6,BrC(Br)C(Br)Br,-7.16
7,Cc1ccc2ccccc2c1[N+](=O)[O-],-20.1
8,CC/C=C1/OC(=O)c2ccccc21,-24
9,C=CCOC(=O)COCCC(C)C,-6.15
10,CCC(C)(C)C(=O)O,-3.02
11,O=Cc1cccc(Br)c1,-5.91
12,CC(=O)Nc1ccc(C)cc1,-20.2
13,CC(O)CC(C)O (stereo not given),-8.79
14,N#CCc1ccccc1[N+](=O)[O-],-23.7
15,OC1CCCC1,-11.4
16,O=[N+]([O-])c1ccc(NCCO)c(OCCO)c1,2.83
17,COC(=O)CC#N,-3.54
18,O=C(O)/C=C/C(=O)O,-7.69
19,CCCCC(C=O)CC (stereo not given),5.34
20,O=C1CCC(=O)O1,6.99
